# Reference: PubChem BioAssay (Tox21)
# Several values for one entry are separate records, joined by “and”; a condition that tells them apart may be missing. Identical values can stand only once. Results filed as inconclusive are left out. A call without a number means that no potency is given here. Some compounds were tested as several samples or in several runs, with calls that do not always agree. Activity calls are given as the source filed them. Unless noted, the call rests on the fitted dose curve.
# Experiments:
# [1] = Nuclear factor erythroid 2-related factor 2/antioxidant responsive element (Nrf2/ARE) small molecule agonists: qHTS cell viability counter screen in human keratinocytes (AID 1919968; active means well fitted curve in the direction sought with a large enough effect in the repeat runs; an effect the other way counts as inactive or inconclusive; further: nearly all actives have a fitted effect of over 55% in size)
# Procedure, shortened: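 HaCaT ARE reporter line, 1,500 cells/well; 5 h settle, 37 C/5% CO2; cpd in DMSO pinned; 23 h exposure; CellTiter-Fluor, 1 h; fluorescence.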
# [2] = Nuclear factor erythroid 2-related factor 2/antioxidant responsive element (Nrf2/ARE) small molecule agonists: luciferase reporter gene qHTS assay in human keratinocytes (AID 1919969); further: nearly all actives have a fitted effect of over 35% in size; further: potency means the concentration at half of the fitted maximal effect
# [3] = biological target: Gonadotropin-releasing hormone receptor (Homo sapiens) (UniProt P30968); experiment: Human gonadotropin-releasing hormone receptor (GnRHR) small molecule agonists, calcium flux assay in GnRHR-HEK293 cells (AID 1920063); further: nearly all actives have a fitted effect of over 35% in size
# Procedure, shortened: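 GnRHR-HEK293, 1500 cells/well, 18 h 37 C/5% CO2; Ca dye 1 h 37 C; cpd pinned (DMSO), agonist mode; kinetic FL 480/540, 3 min, 1 s reads; 15 conc, n=3.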
# [4] = biological target: KiSS-1 receptor (Homo sapiens) (UniProt Q969F8); experiment: Human kisspeptin (KISS1R) small molecule agonists, calcium flux assay in KISS1R-HEK293 cells (AID 1920064; active means well fitted curve in the direction sought with a large enough effect in the repeat runs; an effect the other way counts as inactive or inconclusive)
# Procedure, shortened: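 Stable human KISS1R HEK293 line; 18 h plating, 37 C/5% CO2; calcium dye 1 h 37 C; compound pin transfer; kinetic fluorescence Ex/Em 480/540, 3 min.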
# [5] = G protein-coupled receptor (GPCR) small molecule agonists, calcium flux assay: HEK293 wild type cell line counter screen (AID 1920065)
# Procedure, shortened: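 Kinetic fluorescence at Ex/Em 480/540, recorded every second over 3 min, served as the read-out after compound addition. Each compound was tested at 15 concentrations in triplicate on cells pre-loaded with calcium dye for 1 h.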
# [6] = p53 small molecule agonists, cell-based qHTS assay with human liver microsomes (AID 1963577);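 further: p53 response element beta-lactamase reporter cells with liver microsomes plus NADPH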
# Procedure, shortened: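 HLM-supplemented p53RE-bla reporter assay: 16 h compound exposure at 37 C, microsomes and NADPH each 0.5 mg/mL final, read by fluorescence intensity.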
# [7] = p53 small molecule agonists, cell-based qHTS assay with rat liver microsomes (AID 1963578)
# Procedure, shortened: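 Quantitative HTS of the Tox21 10K library: p53RE-bla cells, rat liver microsomes plus NADPH at 0.5 mg/mL final each, 16 h at 37 C, beta-lactamase fluorescence detection.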
# [8] = p53 small molecule agonists, cell-based qHTS assay with human liver microsomes: qHTS cell viability counter screen (AID 1963579); further: nearly all actives have a fitted effect of over 45% in size
# Procedure, shortened: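 Viability of p53RE-bla cells is measured as CellTiter-Glo luminescence following a 16 h, 37 C incubation with compound, liver microsomes from human donors and NADPH.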
# [9] = p53 small molecule agonists, cell-based qHTS assay with rat liver microsomes: qHTS cell viability counter screen (AID 1963580); further: nearly all actives have a fitted effect of over 45% in size; further: potency means the concentration at half of the fitted maximal effect
# Procedure, shortened: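 p53RE-bla HCT-116 cells (4,000/well) rested 5 h at 37 C, then given Tox21 compounds in DMSO with rat liver microsomes (0.5 mg/mL final) plus NADPH (0.5 mg/mL final) for 16 h at 37 C. Viability read by CellTiter-Glo luminescence after 30 min at room temperature.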
# [10] = p53 small molecule agonists, cell-based qHTS assay: qHTS cell viability counter screen (AID 1963581); further: nearly all actives have a fitted effect of over 45% in size
# Procedure, shortened: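 HCT-116 p53RE-bla cells, 4,000/well, plated 5 h before compound pin transfer; 16 h at 37 C; bla substrate 2 h RT; then CellTiter-Glo, 30 min RT, luminescence.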
# [11] = p53 small molecule agonists, cell-based qHTS assay (AID 1963582; active means well fitted activation curve with a large enough effect in the signal ratio in the repeat runs, not every such curve was filed as active; the % refers to the signal ratio)
# Procedure, shortened: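 Reporter line: p53RE-bla. Pre-incubation 5 h, 37 C, 5% CO2; compound (DMSO, pin tool) 16 h, 37 C; B/G FRET substrate 2 h RT; fluorescence intensity read.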
# [12] = biological target: 5-hydroxytryptamine receptor 2A (Homo sapiens) (UniProt P28223); experiment: 5-hydroxytryptamine receptor 2A (HTR2A) small molecule antagonists, cell-based qHTS assay (AID 1963586); further: nearly all actives have a fitted effect of over 45% in size; further: potency means the concentration at half of the fitted maximal effect
# Procedure, shortened: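 Antagonist-mode intracellular calcium assay: DOI (4 nM) added after 5 min compound pre-incubation at room temperature to dye-loaded HTR2A-CHO cells. Fluorescence followed for 3 min, sampled every second.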
# [13] = biological target: 5-hydroxytryptamine receptor 2A (Homo sapiens) (UniProt P28223); experiment: 5-hydroxytryptamine receptor 2A (HTR2A) small molecule agonists, cell-based qHTS assay (AID 1963587); further: nearly all actives have a fitted effect of over 30% in size
# Procedure, shortened: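 HTR2A-CHO cells, plated 18 h at 37 C/5% CO2, dye-loaded 1 h at 37 C; compounds in DMSO added by pin tool (agonist mode). Intracellular calcium flux read as kinetic fluorescence on FDSS over 2 min at 1 s intervals.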
# [14] = biological target: Muscarinic acetylcholine receptor M1 (Homo sapiens) (UniProt P11229); experiment: Cholinergic receptor muscarinic 1 (CHRM1) small molecule antagonists, cell-based qHTS assay (AID 1963588); further: nearly all actives have a fitted effect of over 40% in size
# Procedure, shortened: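 CHRM1-CHO calcium-flux assay, antagonist mode. Cells were seeded 18 h, dye-loaded 1 h at 37 C and given compound for 5 min at RT, then acetylcholine was added at 50nM. FDSS fluorescence was read 3 min; 15 concentrations, three runs.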
# [15] = biological target: Muscarinic acetylcholine receptor M1 (Homo sapiens) (UniProt P11229); experiment: Cholinergic receptor muscarinic 1 (CHRM1) small molecule agonists, cell-based qHTS assay (AID 1963589); further: nearly all actives have a fitted effect of over 35% in size
# Procedure, shortened: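 Human M1 in stable CHO line; 18 h plating, 1 h dye load 37 C; cpd added (agonist mode); Ca2+ fluorescence kinetic read, 1 s intervals; 15 conc, 3 runs.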
# [16] = cAMP Responsive Elements (CRE) small molecule agonists, cell-based qHTS assay (AID 1963590)
# Procedure, shortened: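 HEK 293T CRE-bla, 2,000 cells/well, 18 h preincubation 37 C/5% CO2; cpds (DMSO) pinned, 3 h; LiveBLAzer B/G FRET substrate, 2 h RT.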
# [17] = biological target: Beta-2 adrenergic receptor (Homo sapiens) (UniProt P07550); experiment: Adrenergic beta2 receptor (ADRB2) small molecule antagonists, cell-based qHTS assay (AID 1963592); further: nearly all actives have a fitted effect of over 50% in size; further: potency means the concentration at half of the fitted maximal effect; on activity change, negative = inhibition: series mostly up to about 92 µM
# Procedure, shortened: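 Cells (CHO, stable ADRB2 overexpression) incubated 18-20hr at 37C; compounds added from DMSO; agonist mix (1nM isoproterenol, 100uM IBMX, 25uM Ro-20-1724) added; 0.5hr RT; d2-cAMP and anti-cAMP-cryptate added; 1hr RT; 665/615 nm read.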
# [18] = biological target: D(2) dopamine receptor (Homo sapiens) (UniProt P14416); experiment: Dopamine D2 receptor (DRD2) small molecule agonists, cell-based qHTS assay (AID 1963594); further: nearly all actives have a fitted effect of over 35% in size
# Procedure, shortened: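 HEK293 cells stably expressing DRD2 were cultured 24 h at 37 C, then given Ro20-1724 (0.1 mM final) and compounds for 10 min at room temperature. NKH477 (200nM) was then added for 30 min. cAMP was read by HTRF.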
# [19] = biological target: D(2) dopamine receptor (Homo sapiens) (UniProt P14416); experiment: Dopamine D2 receptor (DRD2) small molecule antagonists, cell-based qHTS assay (AID 1963595; active means well fitted inhibition curve with a large enough effect in the signal ratio in the repeat runs, with a control signal flat; the % refers to the signal ratio; further: potency means the concentration at half of the fitted maximal effect)
# Procedure, shortened: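 Antagonism was scored as restored cAMP in HEK293-DRD2 cells. These cells were stimulated with 200 nM NKH477 and 12 nM quinpirole for 30 min at room temperature, in the presence of 0.1 mM Ro20-1724.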
# [20] = cAMP Responsive Elements (CRE) small molecule antagonists, cell-based qHTS assay (AID 1963591; active means well fitted inhibition curve with a large enough effect in the signal ratio in the repeat runs, not every such curve was filed as active; the % refers to the signal ratio)
# Procedure, shortened: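 Beta-lactamase reporter read by FRET substrate (LiveBLAzer B/G) after 2 h at room temperature. CRE-bla HEK293T cells had received compound plus 0.25 uM (final) NKH477 for 3 h at 37 °C.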
# Sequence of Beta-2 adrenergic receptor (Homo sapiens) (P07550 whole entry, looked up): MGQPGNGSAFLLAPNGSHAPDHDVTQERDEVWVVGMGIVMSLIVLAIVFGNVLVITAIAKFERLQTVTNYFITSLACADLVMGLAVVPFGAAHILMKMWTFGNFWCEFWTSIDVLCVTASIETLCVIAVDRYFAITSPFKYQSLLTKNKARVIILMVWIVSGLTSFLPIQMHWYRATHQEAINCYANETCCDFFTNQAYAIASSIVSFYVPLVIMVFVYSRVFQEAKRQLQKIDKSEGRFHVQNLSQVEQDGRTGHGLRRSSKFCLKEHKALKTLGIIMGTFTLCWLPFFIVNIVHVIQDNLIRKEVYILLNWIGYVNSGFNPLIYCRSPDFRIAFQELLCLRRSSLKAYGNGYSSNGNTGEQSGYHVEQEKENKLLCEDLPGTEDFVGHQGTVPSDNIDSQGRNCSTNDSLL
# Sequence of D(2) dopamine receptor (Homo sapiens) (P14416 whole entry, looked up): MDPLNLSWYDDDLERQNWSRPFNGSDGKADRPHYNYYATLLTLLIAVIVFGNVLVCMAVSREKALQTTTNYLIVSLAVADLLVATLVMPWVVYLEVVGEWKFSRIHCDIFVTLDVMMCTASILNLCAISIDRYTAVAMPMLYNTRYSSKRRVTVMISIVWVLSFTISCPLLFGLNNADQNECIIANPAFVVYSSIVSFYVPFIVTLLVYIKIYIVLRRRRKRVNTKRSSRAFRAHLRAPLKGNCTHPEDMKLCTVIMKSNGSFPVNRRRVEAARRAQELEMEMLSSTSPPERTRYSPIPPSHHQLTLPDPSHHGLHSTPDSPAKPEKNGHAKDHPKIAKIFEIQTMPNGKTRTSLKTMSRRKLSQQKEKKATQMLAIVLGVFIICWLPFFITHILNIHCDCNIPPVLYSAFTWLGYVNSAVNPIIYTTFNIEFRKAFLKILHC
# Sequence of KiSS-1 receptor (Homo sapiens) (Q969F8 whole entry, looked up): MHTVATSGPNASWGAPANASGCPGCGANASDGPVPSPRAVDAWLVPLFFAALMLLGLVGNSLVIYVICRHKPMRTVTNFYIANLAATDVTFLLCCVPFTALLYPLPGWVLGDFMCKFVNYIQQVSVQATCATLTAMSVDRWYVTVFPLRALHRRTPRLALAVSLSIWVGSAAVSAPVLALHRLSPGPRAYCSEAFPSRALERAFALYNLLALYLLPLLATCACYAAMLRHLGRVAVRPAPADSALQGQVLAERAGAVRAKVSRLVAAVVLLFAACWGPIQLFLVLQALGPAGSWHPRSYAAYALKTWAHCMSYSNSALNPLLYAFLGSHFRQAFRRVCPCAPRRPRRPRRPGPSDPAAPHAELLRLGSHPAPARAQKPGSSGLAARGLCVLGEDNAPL
# Sequence of Gonadotropin-releasing hormone receptor (Homo sapiens) (P30968 whole entry, looked up): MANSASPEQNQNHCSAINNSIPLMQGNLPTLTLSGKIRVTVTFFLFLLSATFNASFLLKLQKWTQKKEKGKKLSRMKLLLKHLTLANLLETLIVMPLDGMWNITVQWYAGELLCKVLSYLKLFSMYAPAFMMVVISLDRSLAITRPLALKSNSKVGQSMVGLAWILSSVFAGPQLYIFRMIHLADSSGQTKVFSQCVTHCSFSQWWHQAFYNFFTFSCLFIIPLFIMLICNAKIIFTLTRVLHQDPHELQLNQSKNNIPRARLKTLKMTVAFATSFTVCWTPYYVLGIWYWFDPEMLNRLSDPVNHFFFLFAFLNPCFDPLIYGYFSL
# Sequence of 5-hydroxytryptamine receptor 2A (Homo sapiens) (P28223 whole entry, looked up): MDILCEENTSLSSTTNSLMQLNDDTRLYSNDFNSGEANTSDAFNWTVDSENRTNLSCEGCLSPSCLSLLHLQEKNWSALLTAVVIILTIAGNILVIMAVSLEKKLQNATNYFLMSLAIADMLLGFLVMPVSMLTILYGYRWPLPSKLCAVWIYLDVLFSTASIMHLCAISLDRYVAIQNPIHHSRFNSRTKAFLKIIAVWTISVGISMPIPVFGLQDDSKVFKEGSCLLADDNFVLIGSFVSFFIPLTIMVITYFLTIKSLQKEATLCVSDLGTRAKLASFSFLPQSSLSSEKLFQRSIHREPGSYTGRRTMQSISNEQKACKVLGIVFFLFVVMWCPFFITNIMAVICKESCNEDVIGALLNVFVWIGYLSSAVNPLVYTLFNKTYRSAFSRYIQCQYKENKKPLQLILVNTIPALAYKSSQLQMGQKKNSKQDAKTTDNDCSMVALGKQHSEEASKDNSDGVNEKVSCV
# Sequence of Muscarinic acetylcholine receptor M1 (Homo sapiens) (P11229 whole entry, looked up): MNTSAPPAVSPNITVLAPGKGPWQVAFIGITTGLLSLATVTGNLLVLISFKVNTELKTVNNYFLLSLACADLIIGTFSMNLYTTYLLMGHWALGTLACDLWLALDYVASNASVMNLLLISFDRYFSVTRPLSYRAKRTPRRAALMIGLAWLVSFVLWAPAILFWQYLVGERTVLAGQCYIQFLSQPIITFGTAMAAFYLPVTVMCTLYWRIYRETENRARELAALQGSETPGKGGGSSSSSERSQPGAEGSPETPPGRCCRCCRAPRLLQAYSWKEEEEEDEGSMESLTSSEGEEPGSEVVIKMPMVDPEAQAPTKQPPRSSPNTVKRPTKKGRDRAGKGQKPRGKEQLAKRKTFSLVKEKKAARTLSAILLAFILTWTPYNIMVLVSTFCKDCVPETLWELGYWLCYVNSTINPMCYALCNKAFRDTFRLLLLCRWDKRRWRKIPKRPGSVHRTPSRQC
smiles,measurement,setting,value
CC/C=C\CCOC(=O)CCCCC,Potency,[1],inactive
same,Potency,[2],inactive
same,Potency,[3],inactive
same,Potency,[4],inactive
same,Potency,[5],inactive
same,Potency,[6],inactive
same,Potency,[7],inactive
same,Potency,[8],inactive
same,Potency,[9],inactive
same,Potency,[10],inactive
same,Potency,[11],inactive
same,Potency,[12],inactive
same,Potency,[13],inactive
same,Potency,[14],inactive
same,Potency,[15],inactive
same,Potency,[16],inactive
same,Potency,[17],inactive
same,Potency,[18],inactive
same,Potency,[19],inactive
CCCCCCCCCCCCCCCC(=O)OC,"activity change, negative = cytotoxicity",[1],3.99% [at 19 µM] (inactive)
same,"activity, positive = activation",[2],0.79% [at 19 µM] (inactive)
same,activity change,[3],"0.561% [at 11.8 µM, stronger effect = higher value] (inactive)"
same,activation,[4],-2.17% [at 15.8 µM] (inactive)
same,activation,[5],0.455% [at 11.8 µM] (inactive)
same,activation,[6],0.811% [at 13.5 µM] (inactive)
same,activation,[7],0.588% [at 13.6 µM] (inactive)
same,"activity change, negative = cytotoxicity",[8],-1.62% [at 13.5 µM] (inactive)
same,"activity change, negative = cytotoxicity",[9],-0.0573% [at 13.5 µM] (inactive)
same,"activity change, negative = cytotoxicity",[10],2.56% [at 13.5 µM] (inactive)
same,activation,[11],-4.84% [at 13.5 µM] (inactive)
same,"activity, negative = inhibition",[12],-2.95% [at 12.7 µM] (inactive)
same,activation,[13],-0.493% [at 15.9 µM] (inactive)
same,"activity, negative = inhibition",[14],-19.7% [at 12.6 µM] (inactive)
same,activation,[15],-0.393% [at 15.8 µM] (inactive)
same,"activity change, negative = inhibition",[20],-6.58% [at 18.9 µM] (inactive)
same,"activity change, negative = inhibition",[17],5.87% [at 19 µM] (inactive)
same,"activity change, negative = inhibition",[19],-0.0877% [at 18.9 µM] (inactive)
NC(=O)NC1N=C([O][Al])NC1=O (stereo not given),Potency,[1],inactive
same,Potency,[2],inactive
same,Potency,[3],inactive
same,Potency,[4],inactive
same,Potency,[5],inactive
same,Potency,[6],inactive
same,Potency,[7],inactive
same,Potency,[8],inactive
same,Potency,[9],inactive
same,Potency,[10],inactive
same,Potency,[11],inactive
same,Potency,[12],inactive
same,Potency,[13],inactive
same,Potency,[14],inactive
same,Potency,[16],inactive
same,Potency,[20],inactive
same,Potency,[17],inactive
same,Potency,[18],inactive
same,Potency,[19],inactive
COC(OC)C(C)c1ccccc1 (stereo not given),Potency,[1],inactive
same,Potency,[2],inactive
same,Potency,[3],inactive
same,Potency,[4],inactive
same,Potency,[5],inactive
same,Potency,[6],inactive
same,Potency,[7],inactive
same,Potency,[8],inactive
same,Potency,[9],inactive
same,Potency,[10],inactive
same,Potency,[11],inactive
same,Potency,[12],inactive
same,Potency,[13],inactive
same,Potency,[14],inactive
same,Potency,[15],inactive
same,Potency,[16],inactive
same,Potency,[17],inactive
same,Potency,[18],inactive
same,Potency,[19],inactive
CCc1ccc(C=O)cc1,Potency,[1],inactive
same,Potency,[2],inactive
same,Potency,[3],inactive
same,Potency,[4],inactive
same,Potency,[5],inactive
same,Potency,[6],inactive
same,Potency,[7],inactive
same,Potency,[8],inactive
same,Potency,[9],inactive
same,Potency,[10],inactive
same,Potency,[11],inactive
same,Potency,[12],inactive
same,Potency,[13],inactive
same,Potency,[14],inactive
same,Potency,[15],inactive
same,Potency,[20],inactive
same,Potency,[17],inactive
same,Potency,[18],inactive
same,Potency,[19],inactive
O=C(Nc1ccc(Cl)cc1)Nc1ccc(Cl)c(Cl)c1,Potency,[1],inactive
same,Potency,[2],21.6 µM (active) and inactive
same,Potency,[3],inactive
same,Potency,[4],inactive
same,Potency,[5],inactive
same,Potency,[6],inactive
same,Potency,[7],inactive
same,Potency,[8],inactive
same,Potency,[9],inactive
same,Potency,[10],inactive
same,Potency,[11],inactive
same,Potency,[12],inactive
same,Potency,[13],inactive
same,Potency,[14],inactive
same,Potency,[15],inactive
same,Potency,[20],inactive
same,Potency,[17],68.2 µM (active) and 54.5 µM (active)
same,Potency,[18],inactive
same,Potency,[19],48.6 µM (active) and inactive
O=c1c(-c2ccc(O)cc2)coc2cc(O)ccc12,Potency,[1],inactive
same,Potency,[2],inactive
same,Potency,[3],inactive
same,Potency,[4],inactive
same,Potency,[5],inactive
same,Potency,[6],inactive
same,Potency,[7],inactive
same,Potency,[8],inactive
same,Potency,[9],10.1 µM (active)
same,Potency,[10],inactive
same,Potency,[11],inactive
same,Potency,[12],33.4 µM (active)
same,Potency,[13],inactive
same,Potency,[14],inactive
same,Potency,[15],inactive
same,Potency,[20],inactive
same,Potency,[17],inactive
same,Potency,[18],inactive
same,Potency,[19],inactive
C[N+](C)(C)CC[N+]1(C)Cc2c(Cl)c(Cl)c(Cl)c(Cl)c2C1,Potency,[1],inactive
same,Potency,[2],inactive
same,Potency,[3],inactive
same,Potency,[4],inactive
same,Potency,[5],inactive
same,Potency,[6],inactive
same,Potency,[7],inactive
same,Potency,[8],inactive
same,Potency,[9],inactive
same,Potency,[10],inactive
same,Potency,[11],inactive
same,Potency,[12],inactive
same,Potency,[13],inactive
same,Potency,[14],inactive
same,Potency,[15],inactive
same,Potency,[20],inactive
same,Potency,[18],inactive
same,Potency,[19],inactive
